Out of some 340,000 compounds screened, about 2,100 (0.62%) were called active. The list is a sample of the results. Entries with a potency or affinity are not part of this list. A number with no mark means an inactive call.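 The calls were made as follows: active = first-screen hits whose inhibition reached a set limit at any dose in the follow-up dose series; inconclusive = inhibition above the set first-screen limit but never retested; inactive = the rest.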

In this assay the target is Rac GTPase-activating protein 1 (Homo sapiens) (UniProt Q9H0H5). The assay is described as follows: blockers of MgcRacGAP-driven Rac1 GTP hydrolysis – biochemical, ADP Hunter fluorescence, primary and confirmatory, confirmation (AID 624330).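 Also: fluorescence reports GDP produced by GAP-driven GTP hydrolysis.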 The settings on record: MgcRacGAP-stimulated Rac1 GTP hydrolysis, at 30 µM, stronger effect = higher value, GST-tagged Rac1 F28L mutant substrate.
Sequence of Rac GTPase-activating protein 1 (Homo sapiens) (Q9H0H5 whole entry, looked up): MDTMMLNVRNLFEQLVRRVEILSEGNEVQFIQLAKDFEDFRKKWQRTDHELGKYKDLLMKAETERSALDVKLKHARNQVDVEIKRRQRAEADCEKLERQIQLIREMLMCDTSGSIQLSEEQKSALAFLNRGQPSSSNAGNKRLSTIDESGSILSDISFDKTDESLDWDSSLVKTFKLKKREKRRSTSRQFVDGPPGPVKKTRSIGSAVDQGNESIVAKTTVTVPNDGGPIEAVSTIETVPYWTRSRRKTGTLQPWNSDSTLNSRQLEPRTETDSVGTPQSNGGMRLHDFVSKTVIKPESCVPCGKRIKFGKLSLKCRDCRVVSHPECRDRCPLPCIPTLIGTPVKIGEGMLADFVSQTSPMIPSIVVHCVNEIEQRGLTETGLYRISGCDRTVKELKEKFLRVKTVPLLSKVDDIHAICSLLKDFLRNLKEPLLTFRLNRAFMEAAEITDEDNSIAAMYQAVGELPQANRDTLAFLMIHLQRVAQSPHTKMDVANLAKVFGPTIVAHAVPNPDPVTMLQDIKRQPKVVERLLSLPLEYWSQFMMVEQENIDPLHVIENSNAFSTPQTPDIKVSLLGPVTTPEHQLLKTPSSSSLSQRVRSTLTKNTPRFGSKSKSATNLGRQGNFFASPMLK
A word on the inhibition: it is the relative decrease from the control value, in per cent. With `CC(NC(=O)CCC(=O)NC(C)C1COc2ccccc2O1)C1COc2ccccc2O1` (stereo unspecified), the inhibition is 6.94%.
Next, `CCOC(=O)CCNCC1COc2ccccc2O1` (stereo unspecified): 0.26%; `COc1ccc2nc(NC(=O)CN(C)S(=O)(=O)c3cccs3)sc2c1`: 2.51%.
Next, `Cc1c(C(=O)NC2CC(=O)N(c3ccc4c(c3)OCCO4)C2)cccc1[N+](=O)[O-]` (stereo unspecified): 10.5%; `O=S(=O)(Nc1ccc(-c2ccc(NS(=O)(=O)c3ccccc3)cc2)cc1)c1ccccc1`: -20.9%.
`COc1ccc(NC(=O)C(Cl)=C(Cl)Cl)cn1`: the inhibition was 6.63%.
Next, `COc1ccc(NC(=O)Cc2ccccc2)cn1`: 3.42%; `COc1ccc(CS(=O)(=O)/C(Cl)=C(/Cl)C(=O)Nc2ccc(OC)nc2)cc1`: 19.4%.
For `COc1ccc(NC(=O)/C(Cl)=C(/Cl)S(=O)(=O)Cc2ccccc2)cn1` the value was 25.6%; for `CC(C)(C)c1nnc2cccc(Cl)n12`, 0.67%.
For `CCN1C(=O)[C@H]2[C@@H](c3ccc(-c4ccc(C(C)=O)cc4)c(OC)c3)N3CCCC[C@@]3(C(=O)OC)[C@H]2C1=O` the value was 5.29%; for `CCc1cc(=O)oc2cc(OC(C)C(=O)NCc3ccccn3)ccc12` (stereo unspecified), 7.67%; for `C/C(=N\NC(=O)c1ccc(NS(=O)(=O)c2cccs2)cc1)c1ccc(C(C)(C)C)cc1`, 8.43%.
With `COCCNCc1ccccc1`, the inhibition was -2.56%.
Turning to `COCCNc1nc(CSc2ccccc2)nc2sc(C)c(C)c12`, the inhibition was 8.51%.
As for `Cc1cc(C)cc(NC(=S)N2CCC(NC(=O)c3ccc(F)cc3)CC2)c1`, the inhibition was 4.86%.
As to `CCOc1ccc(NC(=O)C(NC(=O)C2CCC(C)CC2)C(C)C)cc1` (stereo unspecified), the inhibition is 8.67%.
Regarding `COc1ccc(-c2cc(-c3ccc(O)cc3)nc(N)c2C#N)cc1OC`, the inhibition is 11.9%.
As for `CCOc1cc(-c2cc(-c3ccc(C)cc3)nc(N)c2C#N)ccc1O`, the inhibition was 16.3%.
For `COc1cc(/C=C(\C#N)c2[nH]nc(N)c2C#N)cc(OC)c1O` the value was 0.59%; for `COc1cc(-c2cc(-c3ccc(F)cc3)nc(N)c2C#N)ccc1O`, 40.9%.
Next, `CCCc1cc(-c2ccc(O)c(OCC)c2)c(C#N)c(N)n1`: -0.99%.
For `CCOc1cc(-c2cc(-c3ccccc3)nc(N)c2C#N)ccc1O` the value was 38.4%; for `CCN(CC(=O)Nc1ccc(C#N)cc1)CC(=O)Nc1ccc2c(c1)OCCO2`, 4.07%.
In the case of `CCNC(=O)N1CCC(n2nccc2NC(=O)CCCc2ccccc2)CC1`, the inhibition was 6.88%.
For the molecule `COc1ccccc1OCCC(=O)Nc1ccc2c(c1)OCO2`, the inhibition was 2.43%.
For the molecule `C=CC[N+](C)(C)CCN1C(=O)C2C(c3ccccc3)C=CC(c3ccccc3)C2C1=O` (stereo unspecified), the inhibition is -0.41%.
Next, `C=CCC(NCc1ccco1)c1ccc(OC)c(OC)c1` (stereo unspecified): -6.08%.
Consider `O=C(Oc1ccc2c(c1)OCC2=O)c1ccccc1`, for which the inhibition was 0.9%.
For `O=c1oc(-c2cccc(S(=O)(=O)N3CCOCC3)c2)nc2ccccc12` the value was 13.7%; for `Cc1cccc(NC(=S)NC(=O)/C=C/c2ccccc2)n1`, -2.63%; for `CC(C)(C)c1ccc(C(=O)NCC(=O)N2CCC3(CC2)NCCc2[nH]cnc23)cc1`, 11%.
`Cc1cccc(/C=N\NC(=O)c2ccccc2-n2cccc2)c1`: the inhibition is 5.46%.
Next, `O=C(N/N=C\c1ccccc1)c1ccccc1-n1cccc1`: 6.39%.
Next, `O=C(N/N=C/c1ccc[nH]1)c1ccccc1OCc1ccc(F)cc1`: 9.06%; `CCOc1cc(/C=N/NC(=O)c2cc(C)n(-c3ccc(F)cc3)c2C)ccc1O`: 16.4%; `O=C(N/N=C/c1ccc(Br)cc1)c1ccccc1-n1cccc1`: 10.6%.
Regarding `O=C(COc1ccccc1-c1ccccc1)N/N=C/c1ccc2ccccc2c1`, the inhibition was 6.35%.
For `O=C(N/N=C\c1ccc(O)c([N+](=O)[O-])c1)c1ccccc1-n1cccc1` the value was -4.94%.
As for `COc1cc(/C=N/NC(=O)c2ccccc2O)ccc1OCC(=O)Nc1ccccc1`, the inhibition was 14.4%.
As for `CC(=O)c1cccc(S(=O)(=O)NC2CCCCCC2)c1`, the inhibition was 1.69%.
As to `COc1ccc(C(C(=O)NC2CCCCC2)N(Cc2ccco2)C(=O)c2ccccn2)c(OC)c1` (stereo unspecified), the inhibition is 10.7%.
On to `CCCN(CCC)C(=O)c1ccc2c(c1)S(=O)(=O)c1ccccc1C2=O`, for which the inhibition is 6.12%.
For `NC(=S)Nc1ccc(S(=O)(=O)c2ccc(NC(N)=S)cc2)cc1` the value was 10.8%; for `CC1(C)C(=O)OC(c2c3ccccc3cc3ccccc23)C(C)(C)C1=O` (stereo unspecified), 1.71%; for `CC(NS(=O)(=O)c1cccc(S(=O)(=O)c2ccccc2)c1)C(=O)O` (stereo unspecified), -5.11%.
For `CCOC(=O)N1CCN(C(=O)c2cccc(S(=O)(=O)Nc3ccc(F)cc3)c2)CC1` the value was 4.83%; for `CCOC(=O)C1CCN(c2c(N3CCCC(C(=O)OCC)C3)c(=O)c2=O)CC1` (stereo unspecified), 4.65%; for `CN(C)CCNC(=O)c1onc(CSc2nc3ccccc3[nH]2)c1C(=O)NCCN(C)C`, 17.3%.
Regarding `Brc1ccc(-c2ccc(/C=N/Nc3nc4ccccc4[nH]3)o2)cc1`, the inhibition was 3.17%.
For `COCCNC(=O)/C(C#N)=C/c1ccc(C(=O)O)cc1` the value was 0.25%; for `COc1cccc(C(=O)N2CCn3c2nc2ccccc23)c1`, 8.54%.
Next, `O=C(Nc1nnc(C2CCCCC2)s1)C1CC(=O)N(c2ccc(F)cc2)C1` (stereo unspecified): 3.31%; `COc1ccc(NC(=O)CSc2ccc3ccccc3c2)cc1S(=O)(=O)N1CCCCC1`: 8.21%; `Cc1ccc2nc(C)cc(N/N=C/c3cccc(O)c3)c2c1`: 14.1%.
For `COc1ccc(/C=N/Nc2cc(C)nc3ccccc23)cc1` the value was 14.7%.
As to `COc1cccc2c(N/N=C/c3ccc(O)c(O)c3)cc(C)nc12`, the inhibition is 27.1%.
Next, `COc1cccc2c(N/N=C/c3ccccc3)cc(C)nc12`: 11%; `N#Cc1nc(COc2ccc(F)cc2)oc1N1CCC(Cc2ccccc2)CC1`: 0.56%.
As to `N#Cc1ccc(N/N=C/c2ccccc2)c([N+](=O)[O-])c1`, the inhibition was 2.61%.
Next, `Cc1sc(NC(=O)c2ccc(F)cc2)c(CN2CCCCCC2)c1C`: 13.7%; `CCn1c(CC(=O)Nc2ccc(Cl)c(Cl)c2)nnc1SCc1ccc(Cl)cc1`: 11.6%; `Cc1sc2ncn(CC(=O)N3CCCCC3)c(=O)c2c1C`: 6.45%.
Turning to `O=C(Nc1ccncc1)C1CC(=O)N(c2ccccc2)C1` (stereo unspecified), the inhibition was 0.29%.
Next, `CCN1C(=O)[C@H]2[C@@H](c3ccc(Cl)cc3)N3C(=O)CN(Cc4ccccc4)C(=O)[C@@]3(C)[C@H]2C1=O`: 5.83%; `N#CCCNc1ccc(OCCC#N)cc1`: 11.4%.
Regarding `CCOc1ccc(NCCC#N)cc1`, the inhibition is 30.3%.
Regarding `CCC(=O)Nc1cccc(C(=O)/C=C/c2cc(Br)ccc2OC)c1`, the inhibition is 7.87%.
On to `CCC(CO)N=C1CC(C)(C)CC(=O)/C1=C(/O)CCCN1C(=O)c2ccccc2C1=O` (stereo unspecified), for which the inhibition is 0.34%.
Consider `COc1cc2nc(N3CCN(c4cc(C)ccc4C)CC3)nc(N)c2cc1OC`, for which the inhibition is 4.78%.
As for `COc1cc2nc(N3CCN(C(=O)c4ccco4)CC3)nc(N)c2cc1OC`, the inhibition is 17.7%.
On to `COC(=O)[C@H](CC(C)C)NC(=O)NCCCc1ccccc1`, for which the inhibition was 3.77%.
Next, `O=C(CCNS(=O)(=O)c1cccc2nsnc12)NCCC1=CCCCC1`: 11.7%.
For `Cc1cccc(OCC(=O)Nc2ccc3c(C)cc(=O)oc3c2)c1` the value was -2.83%; for `Cc1nn(-c2cc(N3CCCCC3)ccc2N)c(=O)c2ccccc12`, 12.5%.
For `CN1CCN(c2ccc(C(=O)c3ccc(F)cc3)cc2)CC1` the value was 12.6%; for `Nc1ccc(N2CCCCC2)cc1N1CCCCC1`, 10.4%; for `Nc1nc(N2CCN(c3ccc(F)cc3)CC2)n[nH]1`, 12.1%.
For the molecule `N#Cc1ccc(N2CCN(c3ccc(F)cc3)CC2)cc1`, the inhibition is 7.18%.
Next, `CC(=O)Nc1ccc(N2CCN(C(C)=O)CC2)cc1`: 8.62%.
Next, `CC(=O)N1CCN(c2ccc([N+](=O)[O-])cc2)CC1`: 5.88%; `CN1CCN(S(=O)(=O)c2ccc(N)cc2)CC1`: -0.77%; `OCC1CCCN(C(=S)NCCc2ccccc2)C1` (stereo unspecified): 2.94%.
Turning to `O=C(Cn1cnc2c(nnn2Cc2ccc(Cl)cc2)c1=O)NC1CCCC1`, the inhibition was 7.49%.
On to `COc1cc(SC)ccc1C(=O)OCC(=O)NCCC1=CCCCC1`, for which the inhibition is -5.82%.
For `C=CCn1c(SC(C)C(=O)NC2CC2)nnc1-c1ccoc1C` (stereo unspecified), the inhibition was 4.4%.
In the case of `CCOc1cccc(C(=O)NNC(=O)C2C3C=CC(C3)C2C(=O)O)c1` (stereo unspecified), the inhibition is 5.45%.
For `CCCN1Cc2cccc(C(=O)NCCc3ccccc3)c2C1=O` the value was 5.13%.
Next, `Cc1ccc(-c2nn(-c3ccccc3)cc2C(=O)Nc2ccc(C)c(S(=O)(=O)N3CCOCC3)c2)cc1`: -2.39%.
For `COc1ccc(C(CNS(=O)(=O)c2ccccc2)N2CCN(C)CC2)cc1` (stereo unspecified) the value was 1.91%; for `O=C(c1cccs1)N1CCN(c2ccc(F)cc2)CC1`, 13.3%.
In the case of `O=C(Nc1ccc(N2CCN(c3ccccc3)CC2)c(F)c1)C1CC1`, the inhibition is 5.36%.
In the case of `O=C(CSc1ccccc1)Nc1ccc(N2CCN(c3ccccc3)CC2)c(F)c1`, the inhibition was 5.08%.
For `CCN1CCN(c2ccc(NC(=O)Cc3ccccc3)cc2)CC1`, the inhibition was 6.87%.
For `O=C(c1cccs1)N1CCN(c2ccccc2)CC1`, the inhibition is -0.45%.
Turning to `CCN1CCN(c2ccc(NC(=O)c3ccc(Br)o3)cc2)CC1`, the inhibition is 8.5%.

Source of the values: PubChem BioAssay AID624330 (Southern Research Specialized Biocontainment Screening …, 2012).
